# In PubChem BioAssay (NCATS):
# Results filed as inconclusive are left out. The source made the active and inactive calls. The call rests on the fitted dose curve; in most records, active means well fitted inhibition curve with a large enough effect; inconclusive means small, poorly fitted or top-dose-only effect; inactive means flat fitted curve, though single readings scatter.
# Test system: CP286
# Experiment: qHTS profiling for inhibitors of Plasmodium falciparum proliferation (AID 504749); further: nearly all actives have a fitted effect of over 60% in size;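 on activity, negative = inhibition: 0% = DMSO vehicle and full inhibition = artemisinin control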
# Conditions: P. falciparum in erythrocytes, SYBR Green DNA, 72 h; series mostly up to 28.7 µM; activity, negative = inhibition: at the top concentration
# Procedure, shortened: (§1)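 P. falciparum-infected erythrocytes (0.3% parasitemia, 2.5% hematocrit) incubated with compound 72 h at 37 C, 5% CO2. Parasite DNA detected by SYBR Green after lysis, overnight at room temperature; normalised to 0.29 uM artemisinin and DMSO.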
# Potency means the concentration at half of the fitted maximal effect.
row,SMILES,"activity, negative = inhibition"
1,CCCCCCCCCCCCCCC[C@H](O)[C@H](N)CO,-27.4% (inactive)
2,CC(C)NC[C@H](O)COc1ccc(CC(N)=O)cc1,0.266% (inactive)
3,CCCCCCCCCCCCCCCCCCOC[C@H](COP(=O)([O-])OCC[N+](C)(C)C)OC,1.03% (inactive)
4,CC(O)C(O)[C@H]1CNc2nc(N)[nH]c(=O)c2N1 (stereo partly specified),-0.801% (inactive)

# Test system: CP291
# Experiment: as above
# Conditions: P. falciparum in erythrocytes, SYBR Green DNA, 72 h; series mostly up to 28.7 µM; activity, negative = inhibition: at the top concentration
# Procedure, shortened: as §1
row,SMILES,"activity, negative = inhibition"
1,CCCCCCCCCCCCCCC[C@H](O)[C@H](N)CO,-4.7% (inactive)
2,CC(C)NC[C@H](O)COc1ccc(CC(N)=O)cc1,-2.39% (inactive)
3,CCCCCCCCCCCCCCCCCCOC[C@H](COP(=O)([O-])OCC[N+](C)(C)C)OC,2.03% (inactive)
4,CC(O)C(O)[C@H]1CNc2nc(N)[nH]c(=O)c2N1 (stereo partly specified),-3.92% (inactive)

# Test system: CP297
# Experiment: as above
# Conditions: P. falciparum in erythrocytes, SYBR Green DNA, 72 h; series mostly up to 28.7 µM; activity, negative = inhibition: at the top concentration
# Procedure, shortened: as §1
row,SMILES,"activity, negative = inhibition"
1,CCCCCCCCCCCCCCC[C@H](O)[C@H](N)CO,-8.94% (inactive)
2,CCCCCCCCCCCCCCCCCCOC[C@H](COP(=O)([O-])OCC[N+](C)(C)C)OC,1.64% (inactive)
3,CC(O)C(O)[C@H]1CNc2nc(N)[nH]c(=O)c2N1 (stereo partly specified),1.27% (inactive)

# Test system: CP305
# Experiment: as above
# Conditions: P. falciparum in erythrocytes, SYBR Green DNA, 72 h; series mostly up to 28.7 µM; activity, negative = inhibition: at the top concentration
# Procedure, shortened: as §1
row,SMILES,"activity, negative = inhibition"
1,CCCCCCCCCCCCCCC[C@H](O)[C@H](N)CO,10.5% (inactive)
2,CC(C)NC[C@H](O)COc1ccc(CC(N)=O)cc1,1.12% (inactive)
3,CCCCCCCCCCCCCCCCCCOC[C@H](COP(=O)([O-])OCC[N+](C)(C)C)OC,1.3% (inactive)
4,CC(O)C(O)[C@H]1CNc2nc(N)[nH]c(=O)c2N1 (stereo partly specified),1.98% (inactive)

# Test system: CP315
# Experiment: as above
# Conditions: P. falciparum in erythrocytes, SYBR Green DNA, 72 h; series mostly up to 28.7 µM; activity, negative = inhibition: at the top concentration
# Procedure, shortened: as §1
row,SMILES,"activity, negative = inhibition"
1,CCCCCCCCCCCCCCC[C@H](O)[C@H](N)CO,1.34% (inactive)
2,CC(C)NC[C@H](O)COc1ccc(CC(N)=O)cc1,1.77% (inactive)
3,CCCCCCCCCCCCCCCCCCOC[C@H](COP(=O)([O-])OCC[N+](C)(C)C)OC,-2.07% (inactive)
4,CN1C2CCC1CC(OC(c1ccccc1)c1ccccc1)C2 (stereo unspecified),-9.22% (inactive)
5,CC(O)C(O)[C@H]1CNc2nc(N)[nH]c(=O)c2N1 (stereo partly specified),1.03% (inactive)
6,c1ccc(C2CN3CCSC3=N2)cc1 (stereo unspecified),-2.76% (inactive)

# Test system: CP325
# Experiment: as above
# Conditions: P. falciparum in erythrocytes, SYBR Green DNA, 72 h; series mostly up to 28.7 µM; activity, negative = inhibition: at the top concentration
# Procedure, shortened: as §1
SMILES,"activity, negative = inhibition",Potency
CCCCCCCCCCCCCCC[C@H](O)[C@H](N)CO,0.919% (inactive),
CC(C)NC[C@H](O)COc1ccc(CC(N)=O)cc1,1.57% (inactive),
CCCCCCCCCCCCCCCCCCOC[C@H](COP(=O)([O-])OCC[N+](C)(C)C)OC,-0.929% (inactive),
CC(O)C(O)[C@H]1CNc2nc(N)[nH]c(=O)c2N1 (stereo partly specified),0.0417% (inactive),
c1ccc(C2CN3CCSC3=N2)cc1 (stereo unspecified),,16.9 µM (active)

# Test system: CP329
# Experiment: as above
# Conditions: P. falciparum in erythrocytes, SYBR Green DNA, 72 h; series mostly up to 28.7 µM; activity, negative = inhibition: at the top concentration
# Procedure, shortened: as §1
row,SMILES,"activity, negative = inhibition"
1,CCCCCCCCCCCCCCC[C@H](O)[C@H](N)CO,-0.215% (inactive)
2,CC(C)NC[C@H](O)COc1ccc(CC(N)=O)cc1,3.64% (inactive)
3,CCCCCCCCCCCCCCCCCCOC[C@H](COP(=O)([O-])OCC[N+](C)(C)C)OC,8.89% (inactive)
4,CN1C2CCC1CC(OC(c1ccccc1)c1ccccc1)C2 (stereo unspecified),-21.2% (inactive)
5,CC(O)C(O)[C@H]1CNc2nc(N)[nH]c(=O)c2N1 (stereo partly specified),1.21% (inactive)
